These results are taken from PubChem BioAssay (EPA / NIEHS).

Activity calls are given as the source filed them. How the source made its calls: active means hit-call score of the fitted dose curve at least 0.9, where 1 is the maximum; inactive means score below 0.9.

The assay is described as follows: APR_HepG2_MicrotubuleCSK_72hr: Apredica 72-hour HepG2 Assay for Microtubule CSK Stabilty (AID 2282919). The conditions noted are these: HepG2 microtubule cytoskeleton, high-content imaging, actives raise or lower the signal. As for the experimental part: APR_HepG2_72hr is a cell-based, multiplexed-readout assay that uses HepG2, a human liver cell line, with measurements taken at 72 hours after chemical dosing in a 384-well plate.APR_HepG2_MicrotubuleCSK_72hr is one of 10 assay component(s) measured or calculated from the APR_HepG2_72hr assay. It is designed to make measurements of protein conformation, a form of conformation reporter, as detected with fluorescence intensity signals by HCS Fluorescent Imaging technology.Data from the assay component APR_HepG2_MicrotubuleCSK_72hr was analyzed into 1 assay endpoint. This assay endpoint, APR_HepG2_MicrotubuleCSK_72hr, was analyzed with bidirectional fitting relative to DMSO as the negative control and baseline of activity. Using a type of conformation reporter, measures of protein for gain or loss-of-signal activity can be used to understand the signaling at the cellular-level. Furthermore, this assay endpoint can be referred to as a primary readout, because this assay has produced multiple assay endpoints where this one serves a signaling function. To generalize the intended target to other relatable targets, this assay endpoint is annotated to the cell morphology intended target family, where the subfamily is cell conformation.
Cells were treated with dimethyl sulfoxide (DMSO) as a solvent control at a final concentration of 0.5% v/v or with compounds in DMSO with a resulting final DMSO concentration of 0.5% v/v. Compound treatment was done at concentrations of 0.39, 0.78, 1.56, 3.12, 6.24, 12.5, 25, 50, 100, and 200 uM in duplicate on each plate. Cells were treated with compounds for 1, 24, or 72 hr. Carbonyl […] m-chloro-phenylhydrazone (CCCP) and taxol were used as positive controls for mitochondrial function and cytoskeletal stability, respectively; DMSO served as the negative control for this experiment. Cells were fixed by the direct addition of 50 uL formaldehyde in Hank's Balanced Salt Solution (HBSS) to a final concentration of 3.7%. After incubation in the fixation medium for 30 min at room temperature (293-298 K), cells were rinsed twice with HBSS and treated with cell permeabilization buffer (16 uL of 0.5% Triton X-100) for 10 min at room temperature (293-298 K) before labeling. For mitochondrial membrane potential and mitochondrial measurements, pre-fixed cells were incubated with 50 uL of MitoTracker Red CMXRos (Invitrogen) at a concentration of 250 nM for 30 min before fixation. In the remaining cases, post-fixed cells were labeled by incubation with a multiplexed mixture of primary antibodies in HBSS for 60 min at room temperature (293-298 K) to detect immunoreactivity of c-Jun (1:500), phospho-histone H3 (1:100), phospho-histone H2A.x (1:200), p53 (1:400), alpha-tubulin (1:200) and Hoechst 33342 (2 ug/mL). Cells were labeled for multiplexed imaging on two separate plates: a) Hoechst 33342, MitoTracker Red, phospho-histone H3, and alpha-tubulin, and b) Hoechst 33342, phospho-histone H2A.x, and c-Jun. A final rinse with HBSS (50 uL) was performed before analysis. The primary and secondary antibodies for the proteins were phospho-histone H3 (rabbit anti-phospho-histone H3 and FITC-donkey anti-rabbit IgG), phospho-histone H2A.x (mouse anti-phospho-histone H2A.x and FITC-donkey anti-mouse IgG), c-Jun (rabbit anti-phospho-c-Jun and Cy3-donkey anti-rabbit IgG), p53 (sheep anti-p53 and Cy5-donkey anti-sheep IgG), alpha-tubulin (mouse anti-alpha-tubulin and Cy5-donkey anti-mouse IgG). These antibodies are available as the CellCiphr HepG2 assay kit (Millipore).Digital images of each well were captured using a Cellomics ArrayScan VTI (Thermo Scientific Cellomics) (0.8 NA objective, 0.63x optical coupler, and XF-93 filter set) at 20x magnification. The images were acquired using the autofocus feature of the ArrayScan instrument, which entails the following steps. First, the camera focuses on channel 1 (Hoechst 33342), where nuclei are identified. Second, a Z offset of 1 um is used for capturing mitochondria (MitoTracker Red). […]
Turning to `O=P1(N(CCCl)CCCl)NCCCO1` (centres undefined), the call was inactive. `OCC1CO1` (centres undefined): the outcome was inactive. For the molecule `CCCN(CCC)c1c([N+](=O)[O-])cc(C(C)C)cc1[N+](=O)[O-]`, the concentration at half-maximal activity (AC50) is 41.2 µM (active).

In the case of `CCOP(=S)(Oc1ccc([N+](=O)[O-])cc1)c1ccccc1` (centres undefined), the molecule was classed as inactive. The same measure, in the same setting: the same measure for `O=[N+]([O-])c1ccc(Cl)c(Cl)c1`: “inactive”. In the case of `CCCCN(CCCC)SN(C)C(=O)Oc1cccc2c1OC(C)(C)C2`, the AC50 was 97.1 µM (active). The same measure, in the same setting: the same measure for `ClC1=C(Cl)C2(Cl)C3C(Cl)C(Cl)CC3C1(Cl)C2(Cl)Cl` (centres undefined): 98.6 µM (active).

In the case of `CCOS(=O)(=O)OCC`, the molecule was called inactive.

As for `CC(Cc1ccc(OCC(=O)O)cc1)NCC(O)c1csc(C(F)(F)F)n1` (centres undefined), the call was inactive. Still for that read-out and setting: the same measure for `Cc1ccc([N+](=O)[O-])cc1C`: “inactive”; for `CCCCc1ccccc1`: “inactive”; for `c1ccc(OP(Oc2ccccc2)Oc2ccccc2)cc1`: “inactive”. On to `CCCCN(CCCC)N=O`, for which the result was inactive. As to `Nc1ccc2ccccc2c1`, the outcome was inactive. With `[N-]=[N+]=[N-]`, the outcome was inactive.

In the case of `O=[N+]([O-])c1ccccc1`, the molecule was classed as inactive.

Consider `CCC1(c2ccccc2)C(=O)N=C(O)NC1=O` (centres undefined), for which the molecule was classed as inactive. On to `ClC(Cl)c1ccccc1`, for which the result was inactive. As for `CCCCCCCc1ccc(O)cc1`, the molecule was classed as inactive. For `c1nc[nH]n1`, the call was inactive. Consider `CSC(C)(C)C=NO`, for which the outcome was inactive. As for `COCCOCCO`, the call was inactive. For `CC(Cl)(Cl)C(=O)O`, the molecule was called inactive. With `O=P(Oc1ccccc1)(Oc1ccccc1)Oc1ccccc1`, the AC50 was 79.4 µM (active). Consider `Cc1ccc(N)cc1N`, for which the molecule was classed as inactive.

In the case of `Cc1cccc(N)c1`, the call was inactive.

For `CCC(C)(C)c1ccc(O)cc1`, the molecule was called inactive. `CCN(CC)c1ccccc1`: the result was inactive. For `c1ccc2c(c1)Nc1ccccc1S2`, the call was inactive. With `CCOc1ccc(C(C)(C)COCc2cccc(Oc3ccccc3)c2)cc1`, the call was inactive. Same read-out and setting: the same measure for `CCNc1nc(Cl)nc(NC(C)(C)C)n1`: “inactive”; for `ClC(Cl)(Cl)c1ccccc1`: “inactive”; for `CCOC(=O)c1ccccc1C(=O)OCC`: “inactive”.

Regarding `O=C(O)C(Cl)Cl`, the call was inactive. As for `Nc1cc2c3c(c1)C(c1ccccc1)=N[C@@H](NC(=O)c1cccnc1)C(=O)N3CC2`, the result was inactive. As for `CC(C)(C)OOC(C)(C)C`, the outcome was inactive. As for `CCOP(=S)(OCC)SCSCC`, the molecule was called inactive. For the molecule `Nc1ccc(Cl)cc1`, the molecule was called inactive. In the case of `CN(C)C(=O)Cl`, the call was inactive.

Usually AC50 stands for the concentration at which the activity in the assay is half-maximal.
